TcdB inh – blocks C. difficile toxin B glycohydrolase activity; inhibition, % at 9.99 µM; AID 652162; TcdB glycohydrolase enzymatic assay, plate reader; hit rate 0.24% among 350,000; P18177; in the data active = inhibition above about 10%
Autofluor counter – counter-screen for toxin protease inhibitors: compound fluorescence; fluorescence intensity (concentration not given with the values); compound autofluorescence counterscreen, microsphere flow cytometry; stronger effect = higher value; hit rate 3.1% among 360,000; in the data active = fluorescence intensity above about 16000; inconclusive = no clear call, values can overlap the other calls
BoNT A protease – blocks Botulinum neurotoxin A light chain protease | AID 588499 | hit rate 0.17% among 360,000 | inhibition, % at 10 µM | multiplex microsphere protease substrate cleavage, flow cytometry; in the data active = inhibition above about 30%; inconclusive = no clear call, values can overlap the other calls; also: plate controls were buffer without enzyme for full effect and enzyme alone for no effect
Anthrax LF inh2 – inhibitors of Bacillus anthracis lethal factor protease; hit rate 0.12% among 360,000; inhibition, % at 10 µM; AID 588501; multiplex microsphere protease cleavage assay, LF; in the data active = inhibition above about 30%; inconclusive = no clear call, values can overlap the other calls; also: plate controls were buffer without enzyme for full effect and enzyme alone for no effect
Target sequence (P15917 whole entry, looked up): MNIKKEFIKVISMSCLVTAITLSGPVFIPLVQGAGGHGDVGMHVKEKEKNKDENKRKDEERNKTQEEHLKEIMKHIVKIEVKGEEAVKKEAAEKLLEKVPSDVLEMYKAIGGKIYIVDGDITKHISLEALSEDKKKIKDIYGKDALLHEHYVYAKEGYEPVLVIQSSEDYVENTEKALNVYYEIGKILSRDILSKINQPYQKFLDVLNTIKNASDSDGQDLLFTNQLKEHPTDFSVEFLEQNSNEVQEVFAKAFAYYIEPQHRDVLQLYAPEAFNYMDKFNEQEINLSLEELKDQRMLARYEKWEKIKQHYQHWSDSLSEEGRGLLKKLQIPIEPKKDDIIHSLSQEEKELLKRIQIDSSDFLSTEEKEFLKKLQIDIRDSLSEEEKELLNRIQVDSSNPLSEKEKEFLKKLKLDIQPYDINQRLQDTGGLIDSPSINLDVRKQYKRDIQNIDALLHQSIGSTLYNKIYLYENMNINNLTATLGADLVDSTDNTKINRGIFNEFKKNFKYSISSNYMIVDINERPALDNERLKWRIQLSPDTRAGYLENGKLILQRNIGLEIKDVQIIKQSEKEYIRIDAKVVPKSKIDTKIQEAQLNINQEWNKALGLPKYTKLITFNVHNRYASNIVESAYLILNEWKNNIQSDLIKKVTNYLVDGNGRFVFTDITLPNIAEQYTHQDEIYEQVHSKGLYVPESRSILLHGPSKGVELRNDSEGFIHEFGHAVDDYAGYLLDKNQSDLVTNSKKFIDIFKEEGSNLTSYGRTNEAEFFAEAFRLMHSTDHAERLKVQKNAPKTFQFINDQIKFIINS
BoNT-F LC inh – BoNT F light chain protease inhibition. hit rate 0.22% among 360,000. AID 588497. inhibition, % at 10 µM. Multiplex microsphere protease cleavage assay, flow cytometry; in the data active = inhibition above about 35%, passing the limit was not always enough; inconclusive = no clear call, values can overlap the other calls; also: plate controls were buffer without enzyme for full effect and enzyme alone for no effect
BoNT-A LC CP1 – blocks botulinum neurotoxin A light chain protease; shares compounds with BoNT-F LC inh; multiplex microsphere protease assay, flow cytometry; inhibition, % at 10 µM; hit rate 3% among 720; AID 602139; in the data active = inhibition above about 32%
BoNTF LC inh 1 – inhibitors of Botulinum neurotoxin F light chain protease; shares compounds with BoNT-F LC inh; multiplex microsphere protease cleavage assay, flow cytometry; AID 602140; 720 tested, under 10 active; inhibition, % at 10 µM
LF protease CP1 – blocks anthrax lethal factor protease | shares compounds with BoNT-F LC inh | multiplex microsphere protease cleavage assay, LF | inhibition, % at 10 µM | 720 tested, under 10 active | AID 602142
Starred values were filed as active, the others as inactive; ? = inconclusive; nt = not tested or not shown. The sample as a whole holds a higher share of hits than the screen did. Unless noted, no rule for the calls is given here.

SMILES	TcdB inh	Autofluor counter	BoNT A protease	Anthrax LF inh2	BoNT-F LC inh	BoNT-A LC CP1	BoNTF LC inh 1	LF protease CP1
Cc1c(C(=O)O)sc2nc(-c3cccs3)cc(C(F)(F)F)c12	0	3107	-7	-2	-17	-2	-1	-2
Cc1cccc(NS(=O)(=O)c2cc(OCC(N)=O)c(C)cc2Cl)c1	nt	3361	-1	1	-2	nt	nt	nt
O=C(O)c1ccc(NS(=O)(=O)c2ccc(C(=O)Nc3ccccc3)cc2)cc1	-1	6786	-4	3	-4	1	0	3
COc1ccc(S(=O)(=O)N2CCCCCC2)cc1N(C)S(=O)(=O)c1ccc(Cl)cc1	nt	5279	2	2	37*	0	-5	-4
CCC(=O)N1CCc2cc(-c3csc(NC(=O)c4ccco4)n3)ccc21	-1	3917	-2	-10	35*	2	5	-1
COc1cc(C(=O)N(C)CCOc2ccc(C)cc2)ccc1OC1CCN(C(C)=O)CC1	-13	4006	0	30*	?	-1	-7	4
CO[C@@H]1CN(C)C(=O)c2ccc(NS(=O)(=O)c3cccc(F)c3)cc2OC[C@H](C)NC[C@H]1C	-1	nt	nt	nt	nt	nt	nt	nt
CCN(CC)C(=O)c1ccc(NC(=O)c2cccc(S(=O)(=O)N3CCN(Cc4ccccc4)CC3)c2)cc1	3	?	57*	-4	-3	-3	-3	-1
O=C(Nc1cccc(O)c1)c1cccc(S(=O)(=O)Nc2cccc(O)c2)c1	3	3622	4	-3	-20	0	-4	-2
O=C1CNC(=S)N1c1nc2ccccc2s1	1	3929	2	32*	?	0	2	0
COc1ccc(-n2cc(CNCCCn3ccnc3)c(-c3cccc(F)c3)n2)cc1	2	2583	4	-2	37*	-1	-15	-4
COc1ccccc1Oc1ncnc2sccc12	7	3310	5	0	37*	-2	-5	-2
O=C(NCCCn1ccnc1)c1ccccc1Br	1	3273	0	5	-13	nt	nt	nt
Cc1occc1-c1nnc(SCC(=O)c2c[nH]c3ccccc23)n1C	nt	4371	54*	45*	27	-1	-8	3
COc1ccc(Cc2nnc(SCc3nc4ccccc4c(=O)[nH]3)o2)cc1	0	6554	1	5	1	nt	nt	nt
Cc1cc(C)c2[nH]c(=O)c(C(c3nnnn3C(C)(C)C)N(Cc3ccco3)CC3CCCO3)cc2c1 (stereo unspecified)	nt	20853*	0	-3	0	-1	-7	-3
C[C@@H]1CN([C@H](C)CO)C(=O)c2cc(C#CC(C)(C)O)cnc2O[C@@H]1CN(C)C(=O)CN(C)C	0	nt	nt	nt	nt	nt	nt	nt
NS(=O)(=O)c1cc([N+](=O)[O-])ccc1NCc1cccnc1	2	4090	4	2	39*	0	0	0
COc1ccc(-c2cnc3n2CCCCC3)cc1	-1	3877	5	9	42*	-1	-1	1
O=C(Nc1ccc(F)cc1)C1CCN(C(=O)NCc2ccccc2)CC1	1	2927	2	33*	19	-1	-7	-3
O=C(C[C@H]1CC[C@@H]2[C@H](COC[C@H](O)CN2CC2CCCCC2)O1)NCc1ccc(F)cc1	-3	nt	nt	nt	nt	nt	nt	nt
Cc1ccc(C2=NS(=O)(=O)N(C)C(C(=O)NC(C)c3ccccc3)=C2)cc1 (stereo unspecified)	2	5497	0	0	-9	nt	nt	nt
CO[C@H]1CN(C)C(=O)c2cc(NC(=O)C3CCCC3)ccc2OC[C@H](C)N(CC2CC2)C[C@H]1C	-1	nt	nt	nt	nt	nt	nt	nt
CCOC(=O)c1oc2ccccc2c1NC(=O)CCl	1	3651	0	-3	?	nt	nt	nt
O=C1CC(N2CCC(c3nc4ccccc4[nH]3)CC2)C(=O)N1c1ccccc1F (stereo unspecified)	1	2065	0	-2	3	nt	nt	nt
SMILES	TcdB inh	Autofluor counter	BoNT A protease	Anthrax LF inh2	BoNT-F LC inh	BoNT-A LC CP1	BoNTF LC inh 1	LF protease CP1
O=c1c(Cl)c2oc3ccccc3nc-2c2ccccc12	nt	6118	47*	25	6	32*	8	23
Cc1cc(Nc2cccc(F)c2)nc(N2CCOCC2)n1	4	3819	-3	-2	42*	0	-1	-4
CCN(CC)c1nc2cc(OC)ccc2cc1C#N	nt	5562	31*	19	23	3	2	-2
O=C(CN1C(=O)C2C3C=CC(C3)C2C1=O)Nc1ccc(C(=O)O)cc1 (stereo unspecified)	nt	9848	1	3	6	nt	nt	nt
C[C@H]1CN([C@@H](C)CO)C(=O)c2cccc(NC(=O)c3ccncc3)c2O[C@H]1CN(C)C(=O)NC1CCCCC1	0	nt	nt	nt	nt	nt	nt	nt
Cc1cccc2c1NC(C)CC2C (stereo unspecified)	nt	2139	34*	40*	6	1	-2	-4
COCCCNC(=S)Nc1ccc2c(c1)OCCO2	nt	2458	0	-2	-3	nt	nt	nt
COc1ccc(/C=C/c2cc(C(F)(F)F)on2)cc1	0	3409	0	10	40*	-1	-4	-5
Cc1nn(C)c(C)c1NC(=O)c1cc2nc(-c3ccco3)cc(C(F)(F)F)n2n1	0	3882	0	-4	-1	0	0	4
CCC(C)[C@H](NC(=O)N1CCCCC1)C(=O)OC (stereo partly specified)	1	4756	3	35*	?	-1	3	-1
COc1ccc(-c2c(C#N)c(N)nc3sc(C(=O)c4ccccc4)c(N)c23)cc1	nt	2561	44*	18	7	8	-3	5
C[C@@H]1CN([C@H](C)CO)S(=O)(=O)c2ccc(-c3ccncc3)cc2O[C@H]1CN(C)Cc1ccc(Oc2ccccc2)cc1	-12	nt	nt	nt	nt	nt	nt	nt
CC(=O)c1ccc(S(=O)(=O)Nc2ccc(C(=O)N3CCC3)cc2)cc1	0	4779	-2	0	40*	-1	-2	-4
COc1ccc(S(=O)(=O)N(C)C[C@@H]2OCCCC[C@H](C)Oc3ccc(NC(=O)CCCN(C)C)cc3C(=O)N([C@H](C)CO)C[C@@H]2C)cc1	0	nt	nt	nt	nt	nt	nt	nt
CCOCCCNC(=O)CN1C(=O)c2cccc3cccc1c23	0	3541	3	-4	39*	-1	-5	-2
O=c1[nH]c(CN2CCN(S(=O)(=O)/C=C/c3ccccc3)CC2)nc2ccccc12	0	3972	1	-6	0	nt	nt	nt
COc1ccc(C(=O)NC(=S)Nc2nc(C)c(C(=O)N(C)C)s2)cc1	nt	8423	-1	1	0	nt	nt	nt
CCCN(C)C[C@@H]1Oc2ncc(C#CCOC)cc2C(=O)N([C@H](C)CO)C[C@@H]1C	-1	nt	nt	nt	nt	nt	nt	nt
Cc1ccc(NC(=O)CN2C(=O)NC3(CCc4ccccc43)C2=O)cc1 (stereo unspecified)	0	3357	1	-5	-2	nt	nt	nt
O=C(O)c1cc(-c2cccnc2)nc2ccc(Br)cc12	1	4569	-1	-4	2	nt	nt	nt
O=C(NCS(=O)(=O)c1ccccc1)c1ccccc1	nt	4447	2	-2	36*	1	2	4

Assay outcomes: PubChem BioAssay, several laboratories
